Test results taken from PubChem BioAssay AID1159580 (chemical genetic matrix, 2015).
“And” between values parts separate entries of the source, which are not always exact repeats. Equal entries are not always repeated. The whole screen tested about 5,500 compounds, of which about 2,000 (36%) were called active. Not shown: some 18% with an inconclusive outcome. Cut-off read from the data, not from the text of the source: active = normalized growth mostly below about 0.91 (no sharp cut-off); inconclusive = no clear call, values can overlap the other calls; inactive = mostly above about 0.92. The list shows a part of the results.

Test: chemical genetic growth profiling, strain panel (AID 1159580);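 note: tested at 20 µM; growth read once vehicle control cultures reached saturation at 30 °C; 1 = growth at the plate median or of vehicle wells; lower values mean less growth of the strain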
Conditions: S. cerevisiae deletion strains, growth OD

Measured: normalized growth

COc1ccc2[nH]cc(CCNC(C)=O)c2c1
inactive: locus YAL013W, strain DEP1, stronger effect = lower value 1.01 | locus YAL021C, strain ccr4, stronger effect = lower value 0.977 | locus YAL026C, strain drs2, stronger effect = lower value 0.983 | locus YAL030W, strain snc1, stronger effect = lower value 0.984 | locus YAL040C, strain CLN3, stronger effect = lower value 0.996 | locus YBL061C, strain skt5, stronger effect = lower value 0.969 | locus YBR009C, strain hhf1, stronger effect = lower value 0.983 | locus YBR021W, strain FUR4, stronger effect = lower value 1.01 | locus YBR023C, strain chs3, stronger effect = lower value 0.979 | locus YBR171W, strain sec66, stronger effect = lower value 0.966 | locus YBR229C, strain ROT2, stronger effect = lower value 1.02 | locus YBR231C, strain swc5, stronger effect = lower value 0.971 | locus YBR279W, strain paf1, stronger effect = lower value 0.978 | locus YCL011C, strain gbp2, stronger effect = lower value 0.979 | locus YCL016C, strain dcc1, stronger effect = lower value 0.972 | locus YCL029C, strain bik1, stronger effect = lower value 1.02 | locus YCL061C, strain MRC1 (second series), stronger effect = lower value 1.01 | locus YCL061C, strain MRC1, stronger effect = lower value 0.984 | locus YCL069W, strain vba3, stronger effect = lower value 0.977 | locus YCR088W, strain abp1, stronger effect = lower value 0.968 | locus YDL005C, strain med2, stronger effect = lower value 0.959 | locus YDL035C, strain GPR1, stronger effect = lower value 1.01 | locus YDL040C, strain nat1, stronger effect = lower value 0.971 | locus YDL074C, strain BRE1, stronger effect = lower value 1.02 | locus YDL101C, strain DUN1, stronger effect = lower value 1.01 | locus YDL134C, strain PPH21, stronger effect = lower value 1.01 | locus YDL185W, strain tfp1, stronger effect = lower value 1.03 | locus YDL192W, strain arf1, stronger effect = lower value 1.03 | locus YDR001C, strain nth1, stronger effect = lower value 0.973 | locus YDR069C, strain doa4, stronger effect = lower value 0.958 | locus YDR101C, strain arx1, stronger effect = lower value 1.02 | locus YDR137W, strain rgp1, stronger effect = lower value 0.992 | locus YDR150W, strain NUM1, stronger effect = lower value 1 and 1.01 | locus YDR159W, strain sac3, stronger effect = lower value 0.943 | locus YDR162C, strain NBP2, stronger effect = lower value 1.02 | locus YDR195W, strain ref2 0.959 | locus YDR297W, strain sur2, stronger effect = lower value 0.967 | locus YDR318W, strain mcm21, stronger effect = lower value 1.02 | locus YDR334W, strain swr1, stronger effect = lower value 0.969 | locus YDR335W, strain msn5, stronger effect = lower value 0.977 | locus YDR363W, strain ESC2, stronger effect = lower value 0.996 | locus YDR388W, stronger effect = lower value 1.02 | locus YDR392W, strain spt3, stronger effect = lower value 0.958 | locus YDR502C, strain sam2, stronger effect = lower value 1.03 | locus YEL003W, strain gim4, stronger effect = lower value 0.974 | locus YEL037C, strain rad23, stronger effect = lower value 0.966 | locus YEL061C, strain CIN8 (second series), stronger effect = lower value 0.972 | locus YEL061C, strain CIN8, stronger effect = lower value 1 | locus YER002W, strain NOP16, stronger effect = lower value 0.999 | locus YER015W, strain faa2, stronger effect = lower value 0.981 | locus YER016W, strain bim1, stronger effect = lower value 0.975 | locus YER110C, stronger effect = lower value 1.02 | locus YER111C, strain swi4, stronger effect = lower value 0.976 | locus YER155C, strain BEM2 (second series), stronger effect = lower value 0.971 | locus YER155C, strain BEM2, stronger effect = lower value 0.998 | locus YER167W, strain BCK2, stronger effect = lower value 1.01 | locus YFR010W, strain ubp6, stronger effect = lower value 0.955 | locus YGL078C, strain dbp3, stronger effect = lower value 1.02 | locus YGL086W, strain mad1, stronger effect = lower value 1.02 | locus YGL167C, strain pmr1, stronger effect = lower value 0.96 | locus YGL173C, strain kem1, stronger effect = lower value 0.955 | locus YGL227W, strain vid30, stronger effect = lower value 0.962 | locus YGL240W, strain doc1, stronger effect = lower value 0.963 | locus YGL248W, strain PDE1, stronger effect = lower value 1.01 | locus YGL253W, strain hxk2, stronger effect = lower value 0.983 | locus YGR078C, strain PAC10, stronger effect = lower value 1.02 and 1.01 | locus YGR135W, strain pre9, stronger effect = lower value 1.03 | locus YGR229C, strain SMI1, stronger effect = lower value 1.01 | locus YGR252W, strain gcn5, stronger effect = lower value 1.05 | locus YHR013C, strain ard1, stronger effect = lower value 0.968 | locus YHR027C, strain rpn1, stronger effect = lower value 0.994 | locus YHR030C, strain SLT2, stronger effect = lower value 0.998 and 0.997 | locus YHR079C, strain IRE1 (second series), stronger effect = lower value 1.02 | locus YHR079C, strain IRE1, stronger effect = lower value 0.998 | locus YHR094C, strain hxt1, stronger effect = lower value 1.02 | locus YHR129C, strain ARP1, stronger effect = lower value 1 | locus YHR142W, strain chs7, stronger effect = lower value 0.964 | locus YHR200W, strain rpn10, stronger effect = lower value 1.03 | locus YIL066C, strain RNR3, stronger effect = lower value 1.01 | locus YIL073C, strain SPO22, stronger effect = lower value 1.08 | locus YIL125W, strain kgd1, stronger effect = lower value 1.03 | locus YIR030C, strain dcg1, stronger effect = lower value 1.03 | locus YJL092W, strain hpr5, stronger effect = lower value 0.974 | locus YJL095W, strain BCK1 (second series), stronger effect = lower value 0.971 | locus YJL095W, strain BCK1, stronger effect = lower value 1.02 | locus YJL115W, strain asf1, stronger effect = lower value 0.969 | locus YJL129C, strain trk1, stronger effect = lower value 0.967 | locus YJL134W, strain LCB3, stronger effect = lower value 1 | locus YJL154C, strain vps35, stronger effect = lower value 0.957 | locus YJL164C, strain tpk1, stronger effect = lower value 0.986 | locus YJL166W, strain qcr8, stronger effect = lower value 0.979 | locus YJL168C, strain set2, stronger effect = lower value 1.03 | locus YJL187C, strain SWE1 (second series), stronger effect = lower value 1.01 | locus YJL187C, strain SWE1, stronger effect = lower value 0.979 | locus YJR043C, strain POL32, stronger effect = lower value 0.994 | locus YJR066W, strain TOR1, stronger effect = lower value 0.941
